This is an account of results in the supplement of paper PMC11732987, “Enantioselective OTUD7B fragment discovery through chemoproteomics screening and high-throughput optimisation” (Communications Chemistry, 2025).

A number with no mark means an inactive call.

Assay in all cases: log2 ratio of Biotin-Ahx-Ub-VS probe labelling (fragment/DMSO); higher = less target engagement (more negative = stronger competition), active = hit call of the paper (q ≤ 0.05, log2 ratio ≤ -1)
Holding throughout (settings): compound concentration: 200 uM; treatment time: 3 h

In assay [1] the target is T1, USP19 (UniProt O94966).
T1 sequence (whole entry): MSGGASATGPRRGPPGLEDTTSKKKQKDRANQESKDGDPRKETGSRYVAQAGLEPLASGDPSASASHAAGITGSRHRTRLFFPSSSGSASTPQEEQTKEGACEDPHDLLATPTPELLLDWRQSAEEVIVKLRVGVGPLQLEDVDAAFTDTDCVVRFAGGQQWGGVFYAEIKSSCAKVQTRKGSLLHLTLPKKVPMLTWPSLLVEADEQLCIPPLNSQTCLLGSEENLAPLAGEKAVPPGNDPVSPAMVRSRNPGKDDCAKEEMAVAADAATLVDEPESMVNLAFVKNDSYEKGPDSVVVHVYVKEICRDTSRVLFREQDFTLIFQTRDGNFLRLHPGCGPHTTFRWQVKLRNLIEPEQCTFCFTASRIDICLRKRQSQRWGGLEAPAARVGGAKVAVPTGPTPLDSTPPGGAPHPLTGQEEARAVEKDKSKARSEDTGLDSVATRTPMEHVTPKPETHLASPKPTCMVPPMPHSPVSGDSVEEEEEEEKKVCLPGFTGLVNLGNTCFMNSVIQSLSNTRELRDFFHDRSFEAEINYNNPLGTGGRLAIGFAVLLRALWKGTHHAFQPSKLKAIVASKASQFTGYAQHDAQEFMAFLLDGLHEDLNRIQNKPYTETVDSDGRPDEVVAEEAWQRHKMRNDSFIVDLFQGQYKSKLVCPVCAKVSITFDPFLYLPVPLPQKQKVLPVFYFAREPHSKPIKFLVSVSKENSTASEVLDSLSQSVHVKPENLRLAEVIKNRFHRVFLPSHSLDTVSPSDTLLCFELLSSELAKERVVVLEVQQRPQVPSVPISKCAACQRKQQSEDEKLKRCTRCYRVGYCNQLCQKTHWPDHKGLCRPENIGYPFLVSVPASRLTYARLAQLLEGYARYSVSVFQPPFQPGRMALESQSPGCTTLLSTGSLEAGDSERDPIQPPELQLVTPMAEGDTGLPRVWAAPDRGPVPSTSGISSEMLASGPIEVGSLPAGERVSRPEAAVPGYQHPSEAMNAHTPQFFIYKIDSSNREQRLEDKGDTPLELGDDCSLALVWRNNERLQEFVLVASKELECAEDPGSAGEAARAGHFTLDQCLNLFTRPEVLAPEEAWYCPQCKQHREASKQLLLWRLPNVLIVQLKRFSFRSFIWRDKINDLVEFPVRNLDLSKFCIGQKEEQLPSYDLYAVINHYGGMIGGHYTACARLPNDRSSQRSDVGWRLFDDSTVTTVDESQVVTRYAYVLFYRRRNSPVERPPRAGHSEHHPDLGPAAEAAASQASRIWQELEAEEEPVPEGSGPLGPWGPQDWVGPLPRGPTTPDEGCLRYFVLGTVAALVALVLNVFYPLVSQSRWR
The method, boiled down:
(§1)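 Global-median-normalised Spectronaut label-free quantities were compared by unpaired t-test, and values are average log2 ratios of fragment over vehicle. Only proteins with ≥2 unique peptides were used. HEK293T lysate (495 µg per sample) was treated in triplicate with fragment at 200 µM or vehicle for 3 h and then with Biotin-Ahx-Ub-VS at 0.5 µM final for 1 h. Labelled DUBs were then NeutrAvidin-enriched, digested with LysC and trypsin, and run by diaPASEF LC-MS/MS.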

Assay [2] has as its target USP24 (UniProt Q9UPU5). The method, boiled down: as §1
In assay [3] the target is T2, USP25 (UniProt Q9UHP3).
T2 sequence (whole entry): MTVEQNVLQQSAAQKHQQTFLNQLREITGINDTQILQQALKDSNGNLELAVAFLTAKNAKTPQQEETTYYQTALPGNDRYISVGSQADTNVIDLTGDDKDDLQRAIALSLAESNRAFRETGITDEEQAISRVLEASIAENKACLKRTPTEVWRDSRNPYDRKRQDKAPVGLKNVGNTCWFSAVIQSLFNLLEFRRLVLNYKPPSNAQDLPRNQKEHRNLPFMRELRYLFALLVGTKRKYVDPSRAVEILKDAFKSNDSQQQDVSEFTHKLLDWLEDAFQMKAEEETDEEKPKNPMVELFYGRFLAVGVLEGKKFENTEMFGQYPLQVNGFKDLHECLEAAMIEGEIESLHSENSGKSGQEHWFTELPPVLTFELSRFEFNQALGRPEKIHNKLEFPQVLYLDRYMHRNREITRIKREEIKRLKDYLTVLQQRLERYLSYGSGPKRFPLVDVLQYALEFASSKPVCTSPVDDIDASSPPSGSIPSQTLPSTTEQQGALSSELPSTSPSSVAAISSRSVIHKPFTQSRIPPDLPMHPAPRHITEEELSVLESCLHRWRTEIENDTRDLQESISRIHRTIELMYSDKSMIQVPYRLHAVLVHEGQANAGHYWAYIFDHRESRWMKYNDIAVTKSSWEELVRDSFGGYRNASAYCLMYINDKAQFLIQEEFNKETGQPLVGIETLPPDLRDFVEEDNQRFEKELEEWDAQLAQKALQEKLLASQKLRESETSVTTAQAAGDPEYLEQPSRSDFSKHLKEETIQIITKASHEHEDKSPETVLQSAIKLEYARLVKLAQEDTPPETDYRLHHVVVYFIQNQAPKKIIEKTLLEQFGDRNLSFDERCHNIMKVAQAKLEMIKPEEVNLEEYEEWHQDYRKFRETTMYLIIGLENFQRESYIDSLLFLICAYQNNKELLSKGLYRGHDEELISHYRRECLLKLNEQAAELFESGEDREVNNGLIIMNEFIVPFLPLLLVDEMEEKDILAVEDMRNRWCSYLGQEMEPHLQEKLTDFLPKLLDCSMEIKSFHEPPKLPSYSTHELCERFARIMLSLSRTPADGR
The procedure, abridged: as §1

The target of assay [4] is T3, USP28 (UniProt Q96RU2).
T3 sequence (whole entry): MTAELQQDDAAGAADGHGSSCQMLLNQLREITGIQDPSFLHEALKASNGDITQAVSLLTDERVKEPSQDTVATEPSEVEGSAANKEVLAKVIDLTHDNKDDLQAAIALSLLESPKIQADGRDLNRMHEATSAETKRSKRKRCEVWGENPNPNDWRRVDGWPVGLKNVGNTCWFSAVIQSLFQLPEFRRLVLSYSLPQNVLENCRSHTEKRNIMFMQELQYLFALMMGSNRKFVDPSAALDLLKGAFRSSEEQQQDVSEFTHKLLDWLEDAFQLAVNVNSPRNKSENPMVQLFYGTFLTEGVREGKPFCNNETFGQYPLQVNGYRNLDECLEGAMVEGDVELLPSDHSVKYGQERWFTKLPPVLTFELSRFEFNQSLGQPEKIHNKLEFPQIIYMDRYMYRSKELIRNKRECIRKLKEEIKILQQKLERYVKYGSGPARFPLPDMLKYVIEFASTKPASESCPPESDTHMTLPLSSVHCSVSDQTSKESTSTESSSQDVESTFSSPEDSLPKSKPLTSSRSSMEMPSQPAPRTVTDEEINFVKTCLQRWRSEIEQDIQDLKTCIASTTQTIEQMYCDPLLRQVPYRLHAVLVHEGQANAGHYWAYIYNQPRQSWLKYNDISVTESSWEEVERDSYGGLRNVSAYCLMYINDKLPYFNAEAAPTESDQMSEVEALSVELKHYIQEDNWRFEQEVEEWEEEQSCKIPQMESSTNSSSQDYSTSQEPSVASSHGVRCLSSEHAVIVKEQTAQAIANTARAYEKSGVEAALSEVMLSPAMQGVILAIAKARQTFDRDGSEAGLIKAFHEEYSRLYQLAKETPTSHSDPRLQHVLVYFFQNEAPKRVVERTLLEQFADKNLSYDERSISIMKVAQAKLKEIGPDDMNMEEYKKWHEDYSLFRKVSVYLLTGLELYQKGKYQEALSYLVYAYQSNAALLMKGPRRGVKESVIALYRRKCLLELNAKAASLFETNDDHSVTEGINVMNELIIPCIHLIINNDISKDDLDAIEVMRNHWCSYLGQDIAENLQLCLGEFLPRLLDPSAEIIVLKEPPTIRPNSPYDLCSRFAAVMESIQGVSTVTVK
The procedure, abridged: as §1

USP24, sequence (Q9UPU5 whole entry): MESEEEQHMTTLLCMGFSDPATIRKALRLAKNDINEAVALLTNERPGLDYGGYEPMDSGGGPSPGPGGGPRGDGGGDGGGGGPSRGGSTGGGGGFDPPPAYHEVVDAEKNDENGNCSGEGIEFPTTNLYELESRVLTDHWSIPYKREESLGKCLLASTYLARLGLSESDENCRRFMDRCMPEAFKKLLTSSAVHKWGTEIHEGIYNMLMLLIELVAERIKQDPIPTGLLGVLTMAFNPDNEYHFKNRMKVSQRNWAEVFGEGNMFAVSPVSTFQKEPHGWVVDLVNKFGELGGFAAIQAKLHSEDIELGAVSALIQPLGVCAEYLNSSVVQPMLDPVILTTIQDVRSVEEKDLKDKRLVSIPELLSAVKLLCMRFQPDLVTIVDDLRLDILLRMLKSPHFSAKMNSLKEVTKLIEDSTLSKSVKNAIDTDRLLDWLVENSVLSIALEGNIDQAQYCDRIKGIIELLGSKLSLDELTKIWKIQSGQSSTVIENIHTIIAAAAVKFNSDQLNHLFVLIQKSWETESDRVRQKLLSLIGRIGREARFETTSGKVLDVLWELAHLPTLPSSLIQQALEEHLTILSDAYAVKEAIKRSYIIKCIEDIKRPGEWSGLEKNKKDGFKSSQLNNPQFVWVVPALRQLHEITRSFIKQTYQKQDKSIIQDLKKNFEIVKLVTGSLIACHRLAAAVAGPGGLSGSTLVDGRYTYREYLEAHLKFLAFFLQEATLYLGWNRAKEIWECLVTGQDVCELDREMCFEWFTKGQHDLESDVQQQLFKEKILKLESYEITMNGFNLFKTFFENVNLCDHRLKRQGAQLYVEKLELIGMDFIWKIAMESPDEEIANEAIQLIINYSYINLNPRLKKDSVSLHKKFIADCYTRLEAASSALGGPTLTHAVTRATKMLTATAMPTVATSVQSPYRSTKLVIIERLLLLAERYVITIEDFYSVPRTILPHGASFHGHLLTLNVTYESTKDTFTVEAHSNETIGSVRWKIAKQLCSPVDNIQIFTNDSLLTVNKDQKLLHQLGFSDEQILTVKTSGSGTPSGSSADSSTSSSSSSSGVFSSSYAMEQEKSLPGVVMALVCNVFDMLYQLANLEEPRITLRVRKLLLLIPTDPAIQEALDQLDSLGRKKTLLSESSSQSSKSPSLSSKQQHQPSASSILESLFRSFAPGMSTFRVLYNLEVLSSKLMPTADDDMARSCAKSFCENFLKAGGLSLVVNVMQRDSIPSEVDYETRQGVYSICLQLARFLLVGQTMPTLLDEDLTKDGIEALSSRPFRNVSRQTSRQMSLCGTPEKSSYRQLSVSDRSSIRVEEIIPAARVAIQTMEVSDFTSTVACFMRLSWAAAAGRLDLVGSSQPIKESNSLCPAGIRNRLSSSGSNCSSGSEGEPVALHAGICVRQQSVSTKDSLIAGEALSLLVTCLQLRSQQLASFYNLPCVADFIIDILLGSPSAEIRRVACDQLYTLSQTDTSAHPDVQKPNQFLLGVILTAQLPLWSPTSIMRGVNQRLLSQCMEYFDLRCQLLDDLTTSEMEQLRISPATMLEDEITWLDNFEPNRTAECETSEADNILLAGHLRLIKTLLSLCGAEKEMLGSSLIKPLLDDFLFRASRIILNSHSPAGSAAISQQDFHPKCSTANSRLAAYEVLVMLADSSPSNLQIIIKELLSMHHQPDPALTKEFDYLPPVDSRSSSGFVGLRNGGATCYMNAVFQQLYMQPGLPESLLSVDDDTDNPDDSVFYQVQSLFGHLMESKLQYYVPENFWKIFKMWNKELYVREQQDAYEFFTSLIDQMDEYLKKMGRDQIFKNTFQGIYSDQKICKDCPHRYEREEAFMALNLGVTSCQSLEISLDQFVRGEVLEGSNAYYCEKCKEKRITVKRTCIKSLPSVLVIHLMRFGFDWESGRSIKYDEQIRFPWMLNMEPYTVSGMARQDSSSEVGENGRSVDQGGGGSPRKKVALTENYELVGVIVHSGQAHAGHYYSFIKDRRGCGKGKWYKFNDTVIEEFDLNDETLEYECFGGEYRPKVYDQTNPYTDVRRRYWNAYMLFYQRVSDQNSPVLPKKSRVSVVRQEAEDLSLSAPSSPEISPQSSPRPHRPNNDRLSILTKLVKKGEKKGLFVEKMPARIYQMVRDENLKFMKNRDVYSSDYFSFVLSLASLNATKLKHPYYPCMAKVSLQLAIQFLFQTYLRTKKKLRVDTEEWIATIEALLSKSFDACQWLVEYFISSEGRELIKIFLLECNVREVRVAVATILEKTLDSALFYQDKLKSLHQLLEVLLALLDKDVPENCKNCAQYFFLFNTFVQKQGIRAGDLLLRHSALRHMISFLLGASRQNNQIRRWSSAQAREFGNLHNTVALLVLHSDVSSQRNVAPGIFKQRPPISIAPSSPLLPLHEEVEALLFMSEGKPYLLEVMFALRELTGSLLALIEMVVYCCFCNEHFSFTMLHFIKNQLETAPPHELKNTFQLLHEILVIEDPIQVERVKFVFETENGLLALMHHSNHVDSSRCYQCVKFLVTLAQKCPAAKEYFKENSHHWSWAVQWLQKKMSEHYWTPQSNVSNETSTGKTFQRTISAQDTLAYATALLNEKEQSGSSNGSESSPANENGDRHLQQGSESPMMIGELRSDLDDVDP

Consider `NS(=O)(=O)c1ccc(Cl)c(NC(=O)CCl)c1`, for which the “log2 ratio of Biotin-Ahx-Ub-VS probe labelling” value in assay [1] is -0.307; in assay [2], -0.149; in assay [3] it was -1.57 (active); in assay [4] it was -1.42 (active).
